Screens deposited in PubChem BioAssay by several laboratories.
CYP2C19 activ – cytochrome P450 2C19 (human) activation; P33261; recombinant CYP2C19, luciferin-H EGE luminescence; hits give high values; 0 = fully inhibited enzyme, 1 = untreated enzyme; activation factor at 5 µM; 96,000 tested, under 10 active; AID 1025;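 active means activation factor of at least 2 at 5 µM in the primary screen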;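 further: 0 = wells with 2.5 mM tranylcypromine and 1 = vehicle-only wells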
Target sequence (P33261 whole entry, looked up): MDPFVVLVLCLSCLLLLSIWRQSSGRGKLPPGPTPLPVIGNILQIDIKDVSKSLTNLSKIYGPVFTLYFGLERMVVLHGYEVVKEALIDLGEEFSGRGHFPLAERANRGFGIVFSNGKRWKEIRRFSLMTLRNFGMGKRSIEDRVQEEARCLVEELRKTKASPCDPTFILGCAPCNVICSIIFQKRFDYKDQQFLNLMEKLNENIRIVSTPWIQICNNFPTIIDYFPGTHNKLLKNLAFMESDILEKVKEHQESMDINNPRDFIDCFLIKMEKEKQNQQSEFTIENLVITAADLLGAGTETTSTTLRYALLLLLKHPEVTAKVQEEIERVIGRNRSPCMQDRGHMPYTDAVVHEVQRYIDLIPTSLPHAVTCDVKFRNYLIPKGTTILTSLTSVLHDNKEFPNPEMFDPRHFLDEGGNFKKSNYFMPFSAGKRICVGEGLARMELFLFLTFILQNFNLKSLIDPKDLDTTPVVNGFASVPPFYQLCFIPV
Measles CPE – protection of cells from measles virus; 140,000 tested, 1.5% active; protection (pct of control), % at 4 µM; AID 841; Measles virus-infected cells, CPE protection, absorbance; in the data active means protection mostly above about 24%, no sharp cut-off; inactive means mostly below about 26%
CYP2C19 inh – human CYP2C19 inhibition; CYP2C19 Supersomes, luciferin-H EGE luminescence, 30 min; P33261; 96,000 tested, 21% active; inhibition, % at 5 µM;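 active means CYP2C19 inhibition above a set limit at 5 µM in the primary screen, cut at about 50% in these data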;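 further: plate controls were negative control wells for no effect and 2.5 mM tranylcypromine positive control for full effect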
CYP2C9 inh – human CYP2C9 inhibition. inhibition, % at 5 µM. AID 777. CYP2C9 Supersomes, luciferin-H conversion, luminescence. 96,000 tested, 20% active. P11712;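 active means blocking of liver enzyme CYP2C9 beyond about 50% at 5 µM, limit read from the data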
CYP2C9 act – increases human cytochrome P450 2C9 activity | P11712 | recombinant CYP2C9, luciferin-H conversion, luminescence; hits give high values; factor 1 = untreated enzyme, 0 = blocked | activation factor at 5 µM | 96,000 tested, 1.4% active | AID 1024;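 active means activation factor of 2 or more for CYP2C9 at a 5 µM dose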;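 further: 0 = sulfaphenazole-blocked wells and 1 = vehicle-only wells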
Active calls of the source: *; . = no result shown. Most compounds without a hit are left out; they make up all but 22% or so of the library.

SMILES	CYP2C19 activ	Measles CPE	CYP2C19 inh	CYP2C9 inh	CYP2C9 act
CCc1cc2c(=O)n(Cc3ccco3)c(SCC(=O)N3CCCc4ccccc43)nc2s1	0.7	16	34	87*	0.1
Cc1cc(-c2ccco2)n(-c2ccccc2)n1	0.8	14	18	6	0.9
Cn1ccnc1SCC(=O)Nc1cccc2ccccc12	0	34	97*	-61	1.6
CCc1nc(Sc2nc(C)cc(C)n2)c2oc3ccccc3c2n1	0.2	14	80*	63*	0.4
CC(C)CCNC(=O)CCCOc1ccccc1	0.5	45*	54*	-12	1.1
O=C1C=C(c2ccccc2)OC(=O)C1C(=O)c1ccccc1 (stereo not drawn)	.	27*	.	.	.
Cc1ccc(NC(=O)CCn2nc(C)cc2C)cc1	0.3	14	74*	-14	1.1
CCOC(=O)C1=NN(c2ccc(C)cc2)C2(S1)SC(C(C)=O)=C(C)N2c1ccccc1 (stereo not drawn)	0.6	4	39	54*	0.5
Cc1cccc(NC(=O)NCCN2C(=O)C3C4C=CC(C4)C3C2=O)c1 (stereo not drawn)	0.2	6	80*	6	0.9
O=C(O)CC1Oc2ccc(Cl)cc2NC1=O (stereo not drawn)	0.9	13	8	55*	0.4
CCOC(=O)C(C)Sc1nnc(CNC(=O)c2ccc(OC)cc2)n1C1CCCCC1 (stereo not drawn)	0.4	2	62*	21	0.8
COc1ccc(CCNS(=O)(=O)c2ccc3oc(C(=O)O)c(C)c3c2)cc1OC	.	13	.	.	.
O=C1CC(=C(c2ccccc2)c2ccccc2)C(=O)N1CCCCN1CCN(c2cccc(Cl)c2)CC1	0.7	1	29	66*	0.3
O=C(COC(=O)c1cccc(C(F)(F)F)c1)NCc1ccc(Cl)cc1	.	4	.	.	.
Cc1c(Nc2cc(N3CCCCCC3)c3nonc3c2[N+](=O)[O-])c(=O)n(-c2ccccc2)n1C	0.7	12	30	40	0.6
CCOC(=O)c1ccc2c(c1)nc(COc1ccccc1C#N)n2CC	0.9	.	8	36	0.6
CCCOc1ccc(C2C(C(=O)c3ccco3)=C(O)C(=O)N2CCCn2ccnc2)cc1 (stereo not drawn)	0.7	1	25	61*	0.4
CC(Oc1ccc(Br)cc1)C(=O)Nn1c(=S)[nH]c2ncccc2c1=O (stereo not drawn)	.	16	.	.	.
CCNC(=O)c1ccc(C2SCC(=O)N2Cc2ccco2)cc1 (stereo not drawn)	1.1	5	-10	2	1
O=C(c1ccc(CN2CCOCC2)cc1)N1CCN(Cc2ccccc2)CC1	0.9	44*	9	7	0.9
Cc1nc2ncnn2c(C)c1CCC(=O)Nc1ccc(S(=O)(=O)N2CCCCCC2)cc1	0.7	8	27	69*	0.3
CCC(=O)N1CCCc2cc(S(=O)(=O)N3CCN(c4ncccn4)CC3)ccc21	0	4	98*	96*	0
CC(=O)N1CCN(c2ccc(S(=O)(=O)N3CCCCC3)cn2)CC1	.	7	.	.	.
CCCN(CCC)C(=O)CC(c1ccccc1)c1ccc(C)cc1O (stereo not drawn)	0.6	26	43	52*	0.5
Cc1c(C(=O)NCc2ccccn2)sc2nc(-c3ccccc3)cn12	0.9	28	14	14	0.9
SMILES	CYP2C19 activ	Measles CPE	CYP2C19 inh	CYP2C9 inh	CYP2C9 act
Cc1ccc(-c2nnc(SCc3ccccc3F)o2)cc1	1	18	2	-2	1
O=C(CC(c1ccccc1)c1ccccc1O)N1CCCC1 (stereo not drawn)	0.6	9	35	3	1
O=C(O)CCc1nn2cc(-c3ccccc3)nc2[nH]c1=O	.	6	.	.	.
CCOC(=O)/C(=C/c1ccc(Cl)cc1)NC(=O)c1ccco1	.	9	.	.	.
CCN1CCN(Cc2nc3c(c(=O)n(C)c(=O)n3C)n2CCCc2ccccc2)CC1	0.9	.	10	-13	1.1
COc1ccc(OC(=O)CCCN2C(=O)c3ccccc3C2=O)cc1	0.5	8	53*	7	0.9
COC(=O)c1ccccc1OCC(=O)N1CCN(c2ccc(OC)cc2)CC1	0.8	2	19	12	0.9
COc1ccc(C(=O)/C=C/c2ccc(OC)c(COc3ccc(F)cc3)c2)cc1	0.7	12	30	52*	0.5
COc1ccc(C(=O)Oc2cccc(Nc3ncnc4ccccc34)c2)cc1OC	.	25	.	.	.
COc1ccc(NC(=O)CN2CCN(CC(=O)Nc3ccccc3Cl)CC2)cc1	0.2	9	85*	49	0.5
CCCNC(=O)C(NS(=O)(=O)c1ccc2c(c1)c(=O)n(C)c(=O)n2C)c1ccccc1 (stereo not drawn)	0.8	28	17	20	0.8
